Source: PubChem (National Center for Advancing Translational Sciences (NCATS))
HPGD block: qHTS Assay for Inhibitors of HPGD (15-Hydroxyprostaglandin Dehydrogenase). 15-hydroxyprostaglandin dehydrogenase [NAD(+)] (Homo sapiens), P15428. purified HPGD, NADH fluorescence kinetic, PGE2 substrate. Potency, µM, hits mostly inhibitors. 150,000 tested, 4.3% active. AID 894, 2007; active = well fitted inhibition curve with a large enough effect, not every such curve was filed as active; inconclusive = small, poorly fitted or top-dose-only effect, or another doubt; inactive = no such curve, though single readings can be large or run the other way
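NADH formation kinetics: reaction with 30 uM PGE2 and 1 mM NAD+ (final), 20 nM enzyme, Tris-HCl pH 8 with Tween 20, after 15 min compound preincubation at room temperature. Fluorescence change, last versus first of five reads.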
12-hLO inh: qHTS Assay for Inhibitors of 12-hLO (12-human lipoxygenase); Potency, µM (titrated, usually from 57.1 µM), usual class: inhibitors; 150,000 tested, 0.12% active; purified 12-hLO, xylenol orange hydroperoxide absorbance; Polyunsaturated fatty acid lipoxygenase ALOX12 (Homo sapiens), P18054; also: nearly all actives have a fitted effect of over 55% in size
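Purified human 12hLO (150 nM), preincubated 15 min with compound, then 40 uM arachidonic acid for 30 min, room temperature, Hepes pH 7.0 with 0.01% Triton X-100. Hydroperoxide detected by ferrous iron/xylenol orange; 573/405 nm absorbance ratio gives reaction progress.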
IMPase Li cell: qHTS Assay for Identifying the Cell-Membrane Permeable IMPase Inhibitors: Potentiation with Lithium; CHO-M1 cells, IP1 TR-FRET (IP-One), carbachol + lithium; Potency, µM (series often up to 59.4 µM), hits mostly inhibitors; 210,000 tested, 0.35% active;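 also: IP1 builds up when IMPase is blocked and the TR-FRET signal falls; nearly all actives have a fitted effect of over 50% in size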
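Steps: plate 2000 CHO-M1 cells per well and culture 16–30 h; add compound and lithium; incubate 30 min, 37C; add d2-IP1 tracer and Eu cryptate anti-IP1 antibody in lysis buffer; read after 10 min at room temperature.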
IMPase cell inh: qHTS Assay for Identifying the Cell-Membrane Permeable IMPase Inhibitors. Inositol monophosphatase 1 (Rattus norvegicus), P97697. CHO-M1 cells, IP1 accumulation, HTRF TR-FRET ratio. inhibition (IP1 accumulation), % at 46.1 µM. 120,000 tested, under 10 active. AID 901, 2007; active = well fitted curve in the direction sought with a large enough effect in the signal ratio, not every such curve was filed as active; inconclusive = small, poorly fitted or top-dose-only effect, or a change in a side signal; inactive = no such curve, though single readings can be large or run the other way; the % refers to the signal ratio;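 also: cells stimulated with carbachol in lithium chloride buffer; higher means more IMPase inhibition seen as more IP1 and lower FRET ratio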
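Seeded CHO-M1 cells were dosed with compound at up to 46 uM, stimulated with carbachol for 30 min, then lysed in IP-One detection reagents. Higher IP1 lowers the TR-FRET signal.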
PNC inhibitor: High Content Assay for Compounds that inhibit the Assembly of the Perinucleolar Compartment. AID 2417, 2010. PC3M PTB-GFP, PNC prevalence imaging, 16 h; hits give low values. 140,000 tested, 3.1% active. activity change (PNC), negative = inhibition, % at 10 µM;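 active = readout at or below -70, meaning at least 70% loss of cells showing the perinucleolar compartment, a nuclear body marking cancer cells; inconclusive = readout between -30 and a set limit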
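Read-out is percentage of cells bearing a perinucleolar compartment, from automated 20x imaging of fixed, Hoechst-stained PC3M PTB-GFP cells. Cells were seeded 4 h, then exposed 16 h to compound (23 nl of library stock) in duplicate plates.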
ALOX15B inhib: qHTS Assay for Inhibitors of 15-hLO-2 (15-human lipoxygenase 2). Polyunsaturated fatty acid lipoxygenase ALOX15B (Homo sapiens), O15296. purified 15hLO-2, xylenol orange hydroperoxide absorbance. Potency, µM (titrated, usually from 57.1 µM), actives largely listed as inhibitors. 110,000 tested, 0.56% active. AID 881, 2007; also: nearly all actives have a fitted effect of over 60% in size
Target sequence (O15296 whole entry, looked up): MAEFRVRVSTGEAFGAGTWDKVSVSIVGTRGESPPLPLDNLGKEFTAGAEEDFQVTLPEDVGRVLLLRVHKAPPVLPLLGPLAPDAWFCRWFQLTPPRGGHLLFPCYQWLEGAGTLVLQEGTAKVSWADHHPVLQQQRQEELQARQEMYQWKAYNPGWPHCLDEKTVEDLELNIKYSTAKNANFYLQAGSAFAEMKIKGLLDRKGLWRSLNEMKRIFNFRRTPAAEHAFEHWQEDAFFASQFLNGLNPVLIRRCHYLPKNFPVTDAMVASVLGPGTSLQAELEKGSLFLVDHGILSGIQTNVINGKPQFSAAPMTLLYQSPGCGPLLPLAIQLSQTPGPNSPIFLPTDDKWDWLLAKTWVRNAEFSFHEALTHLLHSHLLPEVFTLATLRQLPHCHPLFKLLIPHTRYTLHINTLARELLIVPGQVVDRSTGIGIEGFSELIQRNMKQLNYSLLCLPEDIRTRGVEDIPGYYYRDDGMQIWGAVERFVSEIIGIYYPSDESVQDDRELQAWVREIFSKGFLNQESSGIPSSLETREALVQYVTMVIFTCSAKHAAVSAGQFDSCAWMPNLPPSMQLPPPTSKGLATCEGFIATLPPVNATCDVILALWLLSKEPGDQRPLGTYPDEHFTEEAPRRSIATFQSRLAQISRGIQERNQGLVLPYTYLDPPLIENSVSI
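Purified human 15hLO-2 (50 nM final) preincubated with compounds 15 min at room temperature in 25 mM Hepes pH 7.5, 0.01% Triton X-100, then 45 uM arachidonic acid added for 90 min; hydroperoxide detected via ferrous/xylenol orange, 573/405 nm absorbance ratio.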
A number is an active result; [ ] = another dose, or the depositor's remark. Only some compounds are listed: those with a hit (about 5.4% of all), similar ones and a draw of the others. Unless noted, calls follow the shape of the dose curve; as a rule, active = well fitted curve in the direction sought with a large enough effect; inconclusive = small, poorly fitted or top-dose-only effect, or another doubt; inactive = no such curve, though single readings can be large; an effect the other way counts as inactive or inconclusive.

Screening CCOc1nnc(C)c2c(C)n(-c3cccc(OC)c3)nc12 returned HPGD block inactive, 12-hLO inh inactive, IMPase Li cell inactive, IMPase cell inh inactive, PNC inhibitor -106 and ALOX15B inhib inactive.
For Clc1cccc(-c2nn3c(Cn4cnc5ccccc54)nnc3s2)c1 the results were HPGD block 25µM, 12-hLO inh inactive, IMPase Li cell inactive, IMPase cell inh inactive, PNC inhibitor inconclusive and ALOX15B inhib inactive.
`CCC1CCCCN1S(=O)(=O)c1ccc(NC(=O)c2cccs2)cc1` (stereo not given) gave HPGD block inactive, 12-hLO inh inactive, IMPase Li cell inactive, IMPase cell inh inactive and PNC inhibitor -100.
For CCOC(=O)C1CCCN(C(=O)c2cc(-c3ccc(C)cc3)on2)C1 (stereo not given) the results were HPGD block 16µM, 12-hLO inh inactive, IMPase Li cell inactive, IMPase cell inh inactive, PNC inhibitor inactive and ALOX15B inhib inactive.
Screening O=c1c(-c2ccc(Cl)cc2)nc2cnc(N3CCOCC3)nc2n1-c1ccccc1 returned IMPase Li cell inactive and ALOX15B inhib inactive.
`c1ccc(-c2nc(-c3cccc4ccccc34)c(NC3CCCCC3)o2)cc1` gave HPGD block inactive, 12-hLO inh inactive and IMPase Li cell inactive.
NC(=O)c1cc[n+](CC2=C(C(=O)O)N3C(=O)C(NC(=O)C(c4ccccc4)S(=O)(=O)[O-])C3SC2)cc1 (stereo not given) was read as HPGD block 32µM, 12-hLO inh inactive, IMPase Li cell inactive and ALOX15B inhib inactive.
For CCN(CC)c1ccc(/C=N/NC(=O)c2ccc(O)cc2)cc1 the results were HPGD block inconclusive, 12-hLO inh inactive, IMPase Li cell inactive and ALOX15B inhib inactive.
Screening O=C(Cc1cccs1)N1CCC(c2nc3c(nnn3Cc3ccc(F)cc3)c(=O)[nH]2)CC1 returned HPGD block 14µM, 12-hLO inh inactive, IMPase Li cell inactive, IMPase cell inh inactive, PNC inhibitor inconclusive and ALOX15B inhib inactive.
For CN(C)S(=O)(=O)c1ccc(NC(=O)c2cc(-c3cccs3)nc3ccccc23)cc1 the results were HPGD block inconclusive, 12-hLO inh inactive, IMPase Li cell inactive and PNC inhibitor inactive.
`CC1CCCN(C(=O)CCc2ccccc2)C1` (stereo not given) gave HPGD block 4.5µM, 12-hLO inh inactive, IMPase Li cell inactive and PNC inhibitor -97.
`Cc1cccc2c(N)c3c(nc12)CCCC3` (tested in a mixture with another compound) gave IMPase Li cell inactive.
Cc1ccc(-c2ccc(SCC(=O)N3CCc4ccccc43)nn2)cc1 was read as HPGD block inactive, 12-hLO inh inactive, IMPase Li cell inactive, IMPase cell inh inactive and PNC inhibitor -83.4.
CCOC(=O)c1sc(NC(=O)CSc2nc(C)cc(C)n2)c(C#N)c1C was read as HPGD block inactive, 12-hLO inh inactive, IMPase Li cell inactive, IMPase cell inh inactive, PNC inhibitor inactive and ALOX15B inhib inactive.
For Nc1nc(NC(=O)Cc2ccccc2)nn1-c1ccccc1 the results were HPGD block inactive, 12-hLO inh inactive, IMPase Li cell inactive, IMPase cell inh inactive, PNC inhibitor inactive and ALOX15B inhib inactive.
Screening CCOc1ccc(C(=O)Nc2ccc(-c3nc4cc(CC)ccc4o3)cc2)cc1 returned IMPase cell inh inactive.
For Cc1ccc(C(=O)Nc2ncc(Cc3ccc(SC(F)F)cc3)s2)cc1 the results were HPGD block inactive, 12-hLO inh inactive, IMPase Li cell inactive, IMPase cell inh inactive and PNC inhibitor -82.
CCN1CCN(c2nc3c(c(=O)[nH]c(=O)n3C)n2CCSc2nc3ccccc3s2)CC1 was read as HPGD block inactive, 12-hLO inh inactive, IMPase Li cell inactive, IMPase cell inh inactive, PNC inhibitor inactive and ALOX15B inhib inactive.
